Most compounds without a hit are left out; they make up all but 2.1% or so of the library.
Myeloid diff MLP: compounds promoting myeloid differentiation | ER-HoxA9 myeloid progenitors, lysozyme-GFP differentiation, flow cytometry | calls only at 10 µM | hit rate 1% among 360,000 | AID 624256;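 active = normalized GFP-positive differentiation at or above the plate's own cutoff, the solvent-only control mean plus 3 SD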;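 note: cells exposed to compound for four days before flow analysis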
Rpn11 inh: blocks the human proteasome subunit Rpn11; inhibition, % at 20 µM; hit rate 0.59% among 360,000; O00487; AID 588493; human 26S proteasome, Ub4-pepOG fluorescence polarization; 20S core pre-blocked with epoxomicin;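 active = inhibition at 20 µM, scaled to each plate's controls, above about 33%, limit read from the data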
TPT1 inh: blocks Candida albicans tRNA 2'-phosphotransferase; recombinant caTPT1, FP RNA substrate dephosphorylation; inhibition, % at 5 µM; hit rate 0.81% among 300,000; AID 1962;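 active = inhibition above the mean of all tested compounds plus 3 SD, set per screening campaign, cut at about 24% in these data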;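 note: plate controls were DMSO alone for no effect and ferristatin control at 100 nM for full effect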
HNF4A DNA FP: change in binding of human HNF4 alpha to DNA. activity change, % at 10 µM. HNF4a-FITC DNA binding, fluorescence polarization, 1 h. P41235. hit rate 0.3% among 360,000; in the data active = activity change above about 30%, passing the limit was not always enough
Target sequence (P41235 whole entry, looked up): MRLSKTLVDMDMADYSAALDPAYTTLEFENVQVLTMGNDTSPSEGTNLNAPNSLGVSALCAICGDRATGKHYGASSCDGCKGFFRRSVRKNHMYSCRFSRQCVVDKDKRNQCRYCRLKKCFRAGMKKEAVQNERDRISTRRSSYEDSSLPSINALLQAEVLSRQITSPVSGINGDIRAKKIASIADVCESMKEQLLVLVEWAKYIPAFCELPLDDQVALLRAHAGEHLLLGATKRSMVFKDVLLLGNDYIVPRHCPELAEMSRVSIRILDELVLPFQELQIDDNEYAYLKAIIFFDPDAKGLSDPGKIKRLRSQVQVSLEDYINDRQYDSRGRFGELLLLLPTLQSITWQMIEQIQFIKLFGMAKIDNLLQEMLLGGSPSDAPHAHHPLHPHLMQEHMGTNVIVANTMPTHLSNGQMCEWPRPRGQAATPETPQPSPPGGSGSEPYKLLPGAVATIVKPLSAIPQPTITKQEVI
Numbers without * were called inactive; i = inactive; ? = inconclusive; / = not tested or not shown; + = active, no number.

SMILES	Myeloid diff MLP	Rpn11 inh	TPT1 inh	HNF4A DNA FP
Cc1cc(C)c(NC(=O)CSc2nnc(-c3ccco3)n2N)c(C)c1	i	0.2	-3.1	4.7
COc1cc2c(cc1OC)C1=CC(=O)C(=O)N1C(C)(C)C2	+	36.4	-22.8	4.2
COc1ccc(-c2ccc(-c3noc(-c4ccccc4OC)n3)c(OC)n2)cc1	i	23.1	11.9	43.5*
O=C1/C(=C/c2ccc(O)c(O)c2)SC(=S)N1Nc1ccccc1	+	/	/	28.3
CC(=O)Oc1ccc(C(=O)Nc2cccc(-c3nnc(-c4ccco4)o3)c2)cc1	+	20.7	0.3	-5.6
COc1ccc(NC(=O)CN2CCC(n3c(C)nc4cc(F)ccc43)CC2)c(OC)c1	i	3.4	-2.7	-2.6
COc1cccc(CN2CC(C(=O)NCCN3CCOC3=O)CCC2=O)c1 (configuration not stated)	?	1.1	-4.1	6.0
Cc1ccccc1N(C(=O)c1csnn1)C(C(=O)NC1CCCCC1)c1ccncc1 (configuration not stated)	+	8.2	1.5	0.2
CC1=NN(c2ccccc2)C(=O)/C1=C/N(C)C	i	4.5	-2.5	-1.4
CCCCNC(=O)CCC(=O)Nc1ccc2nc(N3CCCCC3)cc(C)c2c1	+	5.2	-3.1	0.5
CCOC(=O)CSc1nnc(-c2ccc(OC)cc2)n1CC	i	5.2	-4.0	0.8
COC(=O)c1ccc(C)c(NC(=O)CCSc2ccc(Cl)cc2)c1	i	-2.0	-3.6	94.9*
CC1CCN(c2ccc(NC(=O)c3cccnc3)cc2)CC1	+	29.7	-3.1	12.9
CC1Cc2nc(SCC(=O)Nc3ccc4c(c3)OCO4)n(CCc3ccccc3)c(=O)c2S1 (configuration not stated)	i	4.2	1.1	1.4
c1ccc(CNc2c3c(nc4ncnn24)CCC3)cc1	i	39.5	-3.7	62.8*
COc1cccc(C2=Nn3c(nnc3-c3ccccc3O)SC2)c1	i	2.6	-0.5	11.4
Oc1cccc2ccc(N3CCOCC3)nc12	i	2.6	-2.3	-0.2
CN(C)CCNc1ncnc2c1sc1nc(-c3ccccc3)c3c(c12)CCCC3	+	11.4	3.9	22.3
COc1cccc(CN2CCN(CCCc3ccccc3)C(CCO)C2)c1OC (configuration not stated)	i	-1.2	1.6	3.2
COc1ccccc1CN=Cc1[nH]c2ccc(Br)c(Cl)c2c1O	i	/	18.6	20.1
CCOc1ccc(CCNC(=O)CN2C(=O)NC(CCSC)C2=O)cc1OCC (configuration not stated)	+	-4.4	2.6	-0.4
Cc1cccc(C(=O)N2CCC(=O)N([C@H](COCc3cccc(C(F)(F)F)c3)Cc3ccccc3)CC2)c1	i	/	/	0.2
Cc1ccnc(SCc2ccc(C(=O)O)cc2)n1	i	-3.4	1.9	68.7*
CCc1ccc(-c2cc(C)no2)cc1S(=O)(=O)N1CCN(c2ccc(F)cc2)CC1	+	-1.3	2.4	1.3
O=C(Nc1cc(S(=O)(=O)N2CCCCC2)ccc1N1CCCCC1)C1CC1	i	4.5	-2.2	-1.5
SMILES	Myeloid diff MLP	Rpn11 inh	TPT1 inh	HNF4A DNA FP
COc1ccccc1CNc1ccc2c(c1)CCC2	+	20.1	17.4	13.6
O=C(CN1C(=O)C2CC=CCC2C1=O)OCCN1C(=O)c2ccccc2C1=O (configuration not stated)	i	-1.8	-3.6	4.7
O=C1S/C(=C\c2ccc(Cl)cc2)C(=O)N1CCn1cnnn1	i	-1.1	0.1	0.4
COc1cccc(CN2CCN(CCc3ccccc3)C(CCO)C2)c1OC (configuration not stated)	+	-5.0	-2.4	4.0
O=C(CCN1CCCC1)c1cccs1	i	-15.9	-0.7	-2.1
CC(=O)N1CCc2c(sc(NC(=O)C3CC3)c2-c2nc3ccccc3s2)C1	+	/	18.6	34.7*
Cc1ccc(N(C(=O)Nc2ccccc2)C2=NCC(C)S2)cc1 (configuration not stated)	i	-1.4	-0.8	32.9*
COc1ccc(/C=N/NC(=O)c2ccc(COc3cccc4cccnc34)cc2)cc1OC	i	-7.4	-5.1	4.8
c1ccc(CN(Cc2ccccc2)c2c3c(nc4ncnn24)CCC3)cc1	i	-6.1	2.6	-2.6
CCN(CC)c1ccc(C(=O)NN)cc1	+	-0.5	-1.2	2.3
CC(C)Oc1ccc(Br)cc1/C=N\NC(N)=S	+	-2.3	4.2	1.6
